Experimental data published in the supplement of paper PMC6555819.

Legend:
Experiment in all cases: PBM binding z-score (relative to random genomic background probes); higher = stronger binding; sequences stand for … in GC…GCGATTGACAGCGTAGAATGAAGG
[1] = test system: FXR:RXRa (NR concentration 270 nM, RXRa partner concentration 90 nM)
How it was run: (§1)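 The probes on custom Agilent 4×180K protein-binding microarrays were double-stranded, with 34-nt variable regions bearing direct-repeat seeds, single-nucleotide variants, half-site ablations and random human genomic background sequences. Incubation lasted 1 h with ligand-free nuclear receptor dimers in PBS pH 7.4, 2% milk, 0.02% Triton X-100, 1 mM DTT, 0.2 mg/mL BSA and 0.4 mg/ml salmon testes DNA. Antibodies against each partner (one per run) detected bound dimers, and fluorescence scans were regression-normalized. Binding z-scores take the random background probes as reference.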

[2] = test system: LXRa:RXRa (NR concentration 270 nM, RXRa partner concentration 90 nM)
How it was run: as §1

[3] = test system: LXRa homodimer (NR concentration 270 nM)
How it was run: as §1

[4] = test system: LXRb:RXRa (NR concentration 270 nM, RXRa partner concentration 90 nM)
How it was run: as §1

[5] = test system: LXRb homodimer (NR concentration 270 nM)
How it was run: as §1

[6] = test system: PPARa:RXRa (NR concentration 270 nM, RXRa partner concentration 90 nM)
How it was run: as §1

[7] = test system: PPARg:RXRa (NR concentration 180 nM, RXRa partner concentration 90 nM)
How it was run: as §1

[8] = test system: PPARg:RXRa 270nM:90nM, anti-RXR (NR concentration 270 nM, RXRa partner concentration 90 nM)
How it was run: as §1

[9] = test system: PPARg:RXRa 30nM:10nM, anti-RXR (NR concentration 30 nM, RXRa partner concentration 10 nM)
How it was run: as §1

[10] = test system: PPARg:RXRa 90nM:30nM, anti-RXR (NR concentration 90 nM, RXRa partner concentration 30 nM)
How it was run: as §1

Sequence	PBM binding z-score [1]	PBM binding z-score [2]	PBM binding z-score [3]	PBM binding z-score [4]	PBM binding z-score [5]	PBM binding z-score [6]	PBM binding z-score [7]	PBM binding z-score [8]	PBM binding z-score [9]	PBM binding z-score [10]
CCTACTGGGGCATTCAGAGGTCATTGATCATATG	3.08	4.37	6.25	3.91	0.359	4.07	3.34	4.13	1.23	3.12
GCGACTGGGTCATCAGCAGGTTACCATAACTTAA	2.66	1.93	-0.34	2.04	-1.03	4.06	5.18	4.73	1.52	3.88
CCTATTAGTTGACCATAAGGGCTACCGAAGCTCG	0.118	0.0436	0.338	0.131	0.649	-0.0868	0.355	0.0189	0.219	0.0475
TCATATAGGTAGAGGTGAAAGTCGAACGATATGA	0.743	0.996	-0.23	0.833	-0.246	2.43	1.96	3.02	3.6	3.28
ACAGACAGGTGATGAACGTAACTCAGGCTATCAT	-0.0915	-0.174	0.0611	-0.231	-0.49	-0.156	0.922	-0.0111	0.477	-0.194
CCTCGGAGGACAACAGGAAGTCAGAGCTGCCAGA	-0.229	-0.454	-0.458	-0.667	-0.823	-0.671	0.123	-0.726	-1.03	-1.13
TAGACTAGGTCAGATCGGGCCAGTATACGCTATA	1.54	0.872	-0.254	0.626	0.289	2.47	3.05	2.82	1.07	2.03
CCTACTGGGCCAGGGTCATTGATCAGTCAAAGCA	2.51	2.16	0.0124	2.58	-1.02	4.14	3.23	3.68	0.898	2.87
CGTCCAAGGTCATAGCAGGTCAGTGAAGACAGAT	7.63	7.02	3.65	5.58	0.842	5.85	5.23	5.24	2.03	4.17
TCATATAGGTAAACCGGTGAAAGTCCGTAAGTTA	0.407	0.533	0.147	0.517	-0.352	1.68	1.17	2.72	3.49	2.97
ATCTCTAGGTAACAAGTTCAGTAAAAGAGAGGAC	0.872	1.08	1.01	0.953	1.1	1.81	1.76	2.11	0.675	1.82
CAAACTAGGTCAAAGGTGAAAGTCGAGCCAACCA	6.6	5.02	0.751	4.52	0.619	7.19	13.3	10.7	12.4	13.5
AGAACGAGGGCACGCTGAGTTGAAAGCAGAGTAG	0.945	0.542	-0.955	0.276	-0.933	2.38	2.11	1.77	0.0784	1.03
CGTCAAAGTTCAACTAAAGTAACGTAAAGCACGC	6.66	6.26	3.94	4.14	2.66	4.93	5	5.38	2.2	4.09
CCTTACGGGTGACTCCAGGTTATAGCATCGGAGT	0.642	5.37	0.839	1.76	-0.486	1.35	0.581	0.491	-0.12	0.123
ATACCAAGGTAATCGTGAGGTCGTTGATACTAAC	1.31	1.48	0.673	1.29	0.295	1.38	0.484	0.308	-0.0613	0.22
CCGACTGGGGCAAAGGTTACCAAACTCAGTACGA	1.54	1.78	0.0328	2.27	-1.29	5.64	10.5	9.36	9.35	10.6
CAAATTAGGTCAAGAGGTCAAAGTCCGCTTCCCG	7.34	6.64	6.19	6.05	2.41	6.6	9.93	8.63	8.32	9.12
TCTGCTAGATCAGTTGGTCAGCTAACGAGCTGCC	-2.98	-0.794	-1.07	-0.988	-0.764	-0.465	-0.552	0.389	1.24	0.547

Sequence	PBM binding z-score [1]	PBM binding z-score [2]	PBM binding z-score [3]	PBM binding z-score [4]	PBM binding z-score [5]	PBM binding z-score [6]	PBM binding z-score [7]	PBM binding z-score [8]	PBM binding z-score [9]	PBM binding z-score [10]
CCTTACGGGTCACGAGGTTATAGCACGACGAGCG	6.74	4.6	0.401	4.02	-0.321	5.94	7.45	6.6	3.13	5.31
CCTACTGGGACAAAGGTCATTGATTCCAATGCTC	5.11	5.21	4.66	4.9	1.5	6.27	11.8	10.3	12.2	11.7
ATCTCTAGGTAAAGATAGTGCAGTGAATGCAAAT	0.222	1.16	0.00124	0.147	0.236	0.141	0.354	0.233	0.0457	0.565
GCGACTGGGGCATCAGCAGGTTACCATCACTTAA	-0.298	-0.121	-0.321	0.504	-0.992	0.811	0.679	0.547	-0.615	-0.341
CCTACTGGGGCAAGGTTACCATAACGCACAGCCA	0.343	0.654	-0.167	0.621	-0.484	2.59	4.74	4.44	2.15	4.29
CGAACTAGATCAAGGACAGTGAATCTCCGCACGC	-0.0387	-0.559	-0.0881	-0.756	-0.00382	-0.388	0.599	-0.0723	-0.423	-0.36
TCTCGGAGGAGACGAAGGTCAGAGCTTTCCAGAG	0.255	0.507	-0.124	0.569	-1.39	1.62	-0.069	1.26	1.84	1.51
CAGCCTGGGTCAGGGCCAGTATAGGAGGAACGTT	0.78	0.261	-0.628	0.24	-1.02	2.03	0.871	0.727	-0.545	0.0759
ATCTCTAGGTAACAGTTCAGTGAATCCCGAGGAT	0.279	0.179	0.588	0.193	0.937	2.24	3.39	4.74	3.06	4.55
TCTATTAGTTGATTAAGGCAACCGAAACAGCGGA	0.785	0.541	0.0619	0.645	0.994	0.614	0.172	2.06	3.75	2.99
CCTCGGAGGACAGAAGGTCCGAGCTGTCCGCTTT	-0.475	-0.736	-0.887	-1.15	-0.992	-1.11	-0.956	-1.22	-1.48	-1.44
ATTAGCAGGCCAAGGGTCACTCAAGATTAGTCCG	2.8	2.8	0.436	2.69	-0.147	4.73	7.98	7.44	6.52	7.55
CCTTACGGGTCAAGGTTATAGTACGGGTGGTACG	6.07	3.88	0.501	3.24	0.225	5.17	4.78	4.77	1.91	3.37
CCTACTGGGCCACGAAAGGTCATCGATTCAGTGA	3.74	5.24	4.54	4.28	0.188	5.09	5.36	5.2	2.42	4.73
CGAACTAGGTCGTTGACAGGACAGTGAATAGTAA	0.598	0.178	-0.251	0.171	-0.626	1.98	2.2	2.02	0.441	1.44
AGAATGAGGTTATTAAGATCGGGGAATTGCGGTC	1.39	1.31	0.0422	1.14	0.139	2.39	0.982	1.43	0.253	0.888
TAGCCCAGGTCATGCGGGCCAGTATAGTGTCGGC	4.35	3.42	0.136	1.9	-0.0451	3.8	2.55	2.55	0.267	1.35
CGAACGAGGGCACGAGTTGATAGCAAATGCCGAT	0.992	0.567	-0.547	0.453	-0.624	2.28	2.4	1.99	0.448	1.44
ACTATTAGTTGAGACGAGGGCAACAGATAGGTTG	0.212	-0.0273	-0.073	0.0186	0.272	0.442	0.846	-0.171	0.0997	-0.129
